The source of these data is PubChem BioAssay (NCI).

Compounds without any hit were thinned out: in the full panel of roughly 83,000, 20% have a hit.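 Results are percent growth after 48 hours of single-concentration exposure. 100 means growth as in untreated cells, lower positive values show inhibition; negative values down to -100 show cell death.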 Activity calls are given as the source filed them. Rule for the calls: active = growth percent below 10; inactive = the rest.

The assay has as its system HL-60(TB) leukemia. Put plainly: NCI-60 one-dose screen, 48 h (100 = growth as untreated, 0 = no growth, -100 = all killed). As to conditions: 10 µM unless noted.
For the molecule `CN1CCN(Cc2ccc(NC(=O)c3cncc(C#Cc4cnc5ccc(N6CCOCC6)nn45)c3)cc2C(F)(F)F)CC1`, the growth was -40.8% (active). The figure for `O=C(c1ccc(O)cc1)C1[C@H](c2ccc(Cl)cc2)[C@@H](c2ccccc2)NC12C(=O)Nc1ccc(Cl)cc12` (stereo partly specified) is 38.5% (inactive). The figure for `CCOP(=O)(OCC)OC[C@]12CCC(C)(C)C[C@H]1C1=CC[C@@H]3[C@@]4(C)CC[C@H](OP(=O)(OCC)OCC)C(C)(C)[C@@H]4CC[C@@]3(C)[C@]1(C)CC2` is 8.99% (active); for `Cc1ccc(C(=O)Nc2cccc(C(F)(F)F)c2)cc1Nc1nc(-c2cnccn2)nc2c1cnn2C` it is 22% (inactive).

With `CN1CCN(Cc2ccc(NC(=O)c3cncc(C#Cc4[nH]nc5ncncc45)c3)cc2C(F)(F)F)CC1`, the growth was 21.5% (inactive). Consider `COc1cc(OC)c(/C=C/S(=O)(=O)Cc2ccc(OC)c(NC(=O)CCC(=O)NO)c2)c(OC)c1`, for which the growth was -10.8% (active). Take `C=CC(=O)N1CCC=C(c2cc3c(N[C@H](C)c4ccccc4)ncnc3[nH]2)C1`: the growth was 72.4% (inactive). As for `CN1CCN(Cc2ccc(NC(=O)c3cncc(C#Cc4cnc5ccc(OCC6COC6)nn45)c3)cc2C(F)(F)F)CC1`, the growth was -42.8% (active). Turning to `COc1ccc(/C(=N\NC(N)=S)c2ccc(Cl)cc2)cc1OC`, the growth is 13.2% (inactive).

For `COc1ccc2[nH]cc(-c3cc(N)n4nc(-c5c[nH]c6ccc(OC)cc56)cc4n3)c2c1`, the growth is -46.1% (active). Turning to `CC(C)(C)c1cc(NC(=O)Nc2ccc(-c3cn4c5c(sc4n3)CCc3cn(CCCN4CCCCC4)cc3-5)cc2)no1`, the growth is -18.9% (active).
